beta cell repl: MIN6 beta-cell proliferation induction; AID 2380; 0.29% of 330,000 active; MIN6 cells proliferation, ATPlite luminescence, 48 h; cells starved in 0.2% serum; 100% = growth in 10% serum; proliferation, % at 10 µM;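 active = compounds whose signal lies at least 3.5 SD above the mean of all wells on their plate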;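 note: 0% = DMSO-treated cells in low-serum medium and 100% = 10% serum control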
MPTP block: inhibitors of mitochondrial permeability transition pore; AID 602449; inhibition, % at 10 µM; 1.4% of 360,000 active; isolated mouse mitochondria, Ca2+ swelling absorbance, 30 min;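 active = inhibition of 50% or more, scaled per plate between neutral and stimulator controls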;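 note: 0% = DMSO wells given calcium and 100% = 1 mM EGTA wells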
NR3A LBD binder: modulates the human NR3A ligand-binding domain | 2.5% of 340,000 active | Tm shift relative to glycine control, % at 25 µM | AID 1259313 | NR3A LBD differential scanning fluorimetry, Tm shift; 0% = protein alone, 100% = glycine-bound protein;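 active = melting temperature shift of at least 10% of the positive control shift, at one fixed dose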
FAS-TE inh: blocks the thioesterase domain of human fatty acid synthase; P49327; recombinant FAS-TE, OMFH fluorogenic substrate, fluorescence endpoint; inhibition, % at 15 µM; 0.67% of 360,000 active;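 active = compounds whose normalised, plate-corrected inhibition of enzyme fluorescence in the single-dose primary screen is 50% or more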;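 note: 0% = DMSO with enzyme and 100% = substrate without enzyme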
pCIP destab: lowers stability of the mouse p/CIP coactivator protein | Q05BA5 | F442A p/CIP-EGFP cells, EGFP fluorescence, 16 h | decrease of EGFP signal, % at 10 µM | 0.01% of 290,000 active | AID 1984;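 active = EGFP signal decrease of at least 30% at 10 µM or well 3 SD below plate mean, unless failing retest; inactive = the rest, including hits failing retest or dose response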
* marks the source's active call; other numbers are inactive results; x = not tested or not shown. In the library only some 4.1% were active in any assay of this set; here they are far more common.

SMILES	beta cell repl	MPTP block	NR3A LBD binder	FAS-TE inh	pCIP destab
Cc1sc2nc3n(c(=O)c2c1C)CCCS3	-2	3	18*	-3	-13
O=C(Nc1ccc2c(c1)CCC2)c1ccccc1Br	-3	4	-1	-1	12
Cn1c(=N)c(S(=O)(=O)c2ccc(F)cc2)cc2c(=O)n3ccccc3nc21	2	1	-1	11	3
COc1cc(Nc2cccc(-c3ccccc3)n2)cc(OC)c1OC	x	-1	x	11	x
Cn1c(N)c(C(=O)COC(=O)c2cc(-c3ccccc3)nc3ccccc23)c(=O)n(Cc2ccccc2)c1=O	-8	3	-1	48	1
COc1ccc(C(=O)NNC(=S)NC(=O)c2ccc(Cl)cc2)cc1	-4	x	-3	x	x
O=CNn1cnc2c(oc3nc(-c4ccccc4)cc(-c4ccco4)c32)c1=O	-3	2	29*	-62	0
O=C(Nc1nc2c(ccc3ccccc32)s1)c1ccco1	-3	2	16*	16	2
N/C(=N\OC(=O)c1cccc(Br)c1)c1ccccc1	-4	0	10*	13	4
CCCCNC(=O)C1(C)CCN1C(=O)c1cccc(OC(C)=O)c1C (stereo unspecified)	x	-1	x	-7	x
O=C(NCc1ccccc1)C(c1ccc(F)cc1)N1CCN(c2ccccc2F)CC1 (stereo unspecified)	x	1	x	x	x
Cc1nc(Cl)cc(N/N=C/c2ccc(O)cc2O)n1	-1	2	19*	1	4
COc1cccc(CN2CCC(C(=O)N3CCN(Cc4ccc5c(c4)OCO5)CC3)CC2)c1	-1	2	13*	-5	-10
COc1cc(CNC(=O)Nc2nc(C(N)Cc3ccc(Cl)cc3)cs2)cc(OC)c1OC (stereo unspecified)	x	4	x	-2	x
CC(=O)Nc1ccc(/C=C/c2ccc3cccc([N+](=O)[O-])c3n2)cc1	-3	2	26*	15	-11
O=C(CSc1ccccn1)Nc1ccc2c(c1)oc1ccccc12	0	3	26*	23	3
CC(O)(c1cccc(F)c1)c1nc(/C=C/c2ccccc2)cs1 (stereo unspecified)	x	2	x	24	x
CC1CC2OC(=O)C3(C)CCCC(C)(C23)C1(O)CCc1ccoc1 (stereo unspecified)	-3	1	0	-2	1
Cc1cccc(Nc2nc(-c3ccc(O)cc3O)cs2)n1	-5	3	40*	24	-22
CCN1C(=O)[C@@H]2[C@@H](c3ccc(-c4cc(C(C)=O)cs4)cc3)N3CCC[C@@]3(C(=O)OC)[C@@H]2C1=O	x	1	0	-1	x
CCOc1ccccc1C(=O)N[C@H](C(=O)OCc1cc(=O)oc2cc(C)ccc12)C(C)C	-2	-12	15*	32	7
Cc1ccc(C(=O)C(OC(=O)CN2C(=O)c3ccccc3C2=O)c2ccccc2)cc1C (stereo unspecified)	5	-1	-14	34	-9
CCOC(=O)[C@@H]1[C@H]2COc3ccccc3[C@H]2N2C(=O)N(c3cccc(C)c3)C(=O)[C@]12C	-3	1	0	9	x
COCCCNCCOCCOc1ccc(C)cc1Br	0	-1	0	-8	2
COc1ccc(NC(=O)N(C)C[C@H]2Oc3c(NS(=O)(=O)c4ccc(OC)cc4)cccc3C(=O)N([C@H](C)CO)C[C@@H]2C)cc1	-2	0	0	-5	x
SMILES	beta cell repl	MPTP block	NR3A LBD binder	FAS-TE inh	pCIP destab
Cc1ccc(Cn2cc(/C=N/NC(=O)Cc3nnc(NC(=O)c4ccc(C)cc4)s3)c3ccccc32)cc1	0	-2	13*	-19	-6
Cc1ccc(-c2nnc(NC3CCCCC3)c3ccccc23)cc1S(=O)(=O)N1CCN(C)CC1	-3	0	-1	6	-7
N=c1c(S(=O)(=O)c2ccc(Cl)cc2)cc2c(=O)n3ccccc3nc2n1C1CCCCC1	-5	2	-1	65*	-8
Cc1cccc(C)c1Nc1nnc(SCC(=O)Nc2ncc(C(F)(F)F)cc2Cl)s1	0	-14	12*	21	-8
CCc1ccc(NC(=O)CCS(=O)(=O)c2ccc3c(c2)CCN3C(C)=O)cc1	-4	-3	-1	-3	-2
O=C(OC1CC2CC1[C@H]1CCCCN1C2=O)N1CCN(C(=O)c2ccccc2)CC1 (stereo partly specified)	x	0	x	-10	x
CC1=C(C(=O)Nc2ccccc2)C(c2ccc(O)cc2)N2C(=O)CSC2=N1 (stereo unspecified)	-2	0	12*	-25	-5

Source: PubChem
